SMILES strings stand for the structures. Compounds without any hit were thinned out: in the full panel of roughly 83,000, 20% have a hit.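 Single-dose data. Exposure time 48 hours. Values below 10 considered active.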 A number with no mark means an inactive call. Activity calls are given as the source filed them.

Holding throughout (assay): NCI-60 one-dose screen, 48 h (100 = growth as untreated, 0 = no growth, -100 = all killed)
For one assay, the system named is EKVX NSCLC. The following applies: 10 µM unless noted.
The test system of another assay is SN12C renal. The following applies: 10 µM unless noted.
The subject of a further assay is UO-31 renal. To be noted: 10 µM unless noted.
For the next assay, the system named is TK-10 renal. The following applies: 10 µM unless noted.
In another assay the test system is ACHN renal. To be noted: 10 µM unless noted.
The subject of a further assay is CAKI-1 renal. To be noted: 10 µM unless noted.
A further assay relates to A498 renal. The following applies: 10 µM unless noted.
In another assay the test system is CCRF-CEM leukemia. To be noted: 10 µM unless noted.
In a further assay the test system is MOLT-4 leukemia. The following applies: 10 µM unless noted.
The subject of the next assay is SR leukemia. To be noted: 10 µM unless noted.
The subject of a further assay is RPMI-8226 leukemia. To be noted: 10 µM unless noted.
The subject of another assay is OVCAR-8 ovarian. To be noted: 10 µM unless noted.
The next assay relates to OVCAR-5 ovarian. The following applies: 10 µM unless noted.
Another assay relates to OVCAR-4 ovarian. The following applies: 10 µM unless noted.
The test system of another assay is SK-OV-3 ovarian. To be noted: 10 µM unless noted.
In the next assay the test system is IGROV1 ovarian. To be noted: 10 µM unless noted.
The test system of the next assay is OVCAR-3 ovarian. The following applies: 10 µM unless noted.
The next assay concerns NCI/ADR-RES ovarian. To be noted: 10 µM unless noted.
In another assay the test system is HS 578T breast. To be noted: 10 µM.

As for `Cc1cc(-c2cc(O)ccc2Cl)cc2nnc(Nc3ccc(OCCN4CCCC4)cc3)nc12`, the growth in the assay with EKVX NSCLC is -81.1% (active); with SN12C renal it was -79.2% (active); in the assay on UO-31 renal it was -87.3% (active); in the assay on TK-10 renal, -82.1% (active); in the assay on ACHN renal, -92.7% (active); in the assay with CAKI-1 renal it was -83% (active). Also, the growth in the assay with A498 renal was -68.9% (active); with CCRF-CEM leukemia, -51.9% (active); in the assay on MOLT-4 leukemia, -42.9% (active); with SR leukemia, -35% (active); in the assay on RPMI-8226 leukemia, -43.9% (active); with OVCAR-8 ovarian, -63.6% (active). In addition, the growth with OVCAR-5 ovarian was -83.5% (active); in the assay on OVCAR-4 ovarian, -81.9% (active); in the assay on SK-OV-3 ovarian, -77.7% (active); with IGROV1 ovarian, -60.2% (active); in the assay on OVCAR-3 ovarian, -79.7% (active); with NCI/ADR-RES ovarian, -69.3% (active).

For the compound `O=c1sn(-c2cccc3ccccc23)c(=O)n1Cc1ccccc1`, the growth is 108% with EKVX NSCLC; 94.8% with SN12C renal; 86.3% in the assay on UO-31 renal; 95.5% with TK-10 renal; 106% with ACHN renal; 99% in the assay on CAKI-1 renal. Moreover, the growth is 102% with A498 renal; 64.9% in the assay on CCRF-CEM leukemia; 39.1% in the assay with MOLT-4 leukemia; 38.7% in the assay with SR leukemia; 76.8% with RPMI-8226 leukemia; 94.4% with OVCAR-8 ovarian. Also, the growth in the assay with OVCAR-5 ovarian was 112%; in the assay with OVCAR-4 ovarian it was 107%; in the assay on SK-OV-3 ovarian, 83%; in the assay on IGROV1 ovarian, 98.2%; in the assay with OVCAR-3 ovarian it was 99.4%; with NCI/ADR-RES ovarian, 107%.

As to `Cc1ccc(NC(=O)c2ccc(CN3CC[C@H](N(C)C)C3)c(C(F)(F)F)c2)cc1Nc1nccc(-c2cncnc2)n1`, the growth is 15.3% in the assay on EKVX NSCLC; -32.6% (active) in the assay on SN12C renal; -61.3% (active) in the assay on UO-31 renal; -30.1% (active) in the assay with TK-10 renal; 1.22% (active) with ACHN renal; 6.85% (active) with CAKI-1 renal. In addition, the growth with A498 renal is -59.9% (active); with CCRF-CEM leukemia, 4.61% (active); in the assay on MOLT-4 leukemia, -4.64% (active); with SR leukemia it was -7.54% (active); with RPMI-8226 leukemia, -9.27% (active); with OVCAR-8 ovarian, 3.4% (active). The growth in the assay with OVCAR-5 ovarian was 15.3%; with OVCAR-4 ovarian it was -4.76% (active); in the assay on SK-OV-3 ovarian it was 38.6%; in the assay on IGROV1 ovarian, 0.261% (active); in the assay on OVCAR-3 ovarian it was -6.36% (active); in the assay with NCI/ADR-RES ovarian it was 24.9%.

With `O=C(COc1cccc(/C=C2\Cc3ccc(Cl)cc3C2=O)c1)Nc1nccs1`, the growth is 98.1% in the assay on EKVX NSCLC; 89.3% with SN12C renal; -68% (active) with UO-31 renal; 142% with TK-10 renal; 91.8% with ACHN renal; 78.2% with CAKI-1 renal. For the same compound, the growth was 98.3% in the assay with A498 renal; 77.1% with CCRF-CEM leukemia; 37.3% in the assay on MOLT-4 leukemia; 48% with SR leukemia; 54.6% in the assay on RPMI-8226 leukemia; 102% with OVCAR-5 ovarian. Moreover, the growth is 81.6% in the assay on OVCAR-4 ovarian; 96% in the assay with SK-OV-3 ovarian; 89.6% in the assay on OVCAR-3 ovarian; 105% in the assay with HS 578T breast; 76.6% in the assay with NCI/ADR-RES ovarian.

For the compound `CCOc1cc2ncc(C#N)c(Nc3ccc(OCc4ccccn4)c(Cl)c3)c2cc1NC(=O)/C=C/CN(C)C`, the growth in the assay with EKVX NSCLC is 20.7%; in the assay on SN12C renal it was -62.8% (active); in the assay on UO-31 renal it was -85% (active); in the assay with TK-10 renal, 5.99% (active); in the assay with ACHN renal, -56% (active); with CAKI-1 renal, 5.2% (active). The growth is 34.7% in the assay with A498 renal; 3.88% (active) with CCRF-CEM leukemia; 19.9% with MOLT-4 leukemia; -6.61% (active) in the assay on SR leukemia; -7.58% (active) in the assay on RPMI-8226 leukemia; -7.74% (active) in the assay on OVCAR-8 ovarian. Besides, the growth was 9.55% (active) with OVCAR-5 ovarian; -73.6% (active) with OVCAR-4 ovarian; -10.6% (active) in the assay with SK-OV-3 ovarian; -62.5% (active) in the assay with IGROV1 ovarian; 47.5% in the assay on OVCAR-3 ovarian; -10.8% (active) in the assay on NCI/ADR-RES ovarian.

Turning to `COc1cc2c(Nc3ccc(Br)cc3F)ncnc2cc1OCC1CCN(C)CC1`, the growth in the assay with EKVX NSCLC is 35.4%; in the assay on SN12C renal, 16.9%; with UO-31 renal, -88.3% (active); in the assay with TK-10 renal, -4.33% (active); with ACHN renal, 9.47% (active); in the assay with CAKI-1 renal it was 0.316% (active). Further, the growth is -71.1% (active) with A498 renal; 14.5% in the assay with CCRF-CEM leukemia; 18.1% in the assay with MOLT-4 leukemia; -6.08% (active) in the assay on SR leukemia; 26.8% in the assay with RPMI-8226 leukemia; 27.6% in the assay with OVCAR-8 ovarian. The growth in the assay on OVCAR-5 ovarian is 34.8%; in the assay on OVCAR-4 ovarian, 36.4%; in the assay with SK-OV-3 ovarian, -5.59% (active); with IGROV1 ovarian it was -21.9% (active); with OVCAR-3 ovarian it was 42.4%; with NCI/ADR-RES ovarian, 30.3%.

In the case of `C[C@@H](Oc1cc(C(=O)Nc2ccc(C(=O)N3CCN(C)CC3)cc2)nnc1N)c1c(Cl)ccc(F)c1Cl`, the growth with EKVX NSCLC is 72.5%; in the assay with SN12C renal, 64.5%; with UO-31 renal, 48.4%; in the assay on TK-10 renal, 79.4%; in the assay on ACHN renal, 91.8%; in the assay on CAKI-1 renal it was 75.5%. The growth with A498 renal was 65%; in the assay on CCRF-CEM leukemia, 55.9%; in the assay with MOLT-4 leukemia, 34.8%; in the assay with SR leukemia, 0.634% (active); with RPMI-8226 leukemia, 36.7%; in the assay on OVCAR-8 ovarian, 63.1%. In addition, the growth in the assay on OVCAR-5 ovarian is 75.3%; in the assay with OVCAR-4 ovarian, 78.2%; with SK-OV-3 ovarian, 66.9%; with IGROV1 ovarian it was 86%; in the assay on OVCAR-3 ovarian, 91.6%; in the assay with NCI/ADR-RES ovarian, 76.5%.

Turning to `CNC(=O)CN1CCC(Oc2cc3c(Nc4cccc(Cl)c4F)ncnc3cc2OC)CC1`, the growth is 32.1% with EKVX NSCLC; 42.7% with SN12C renal; 26.3% in the assay with UO-31 renal; 1.03% (active) with TK-10 renal; 8.22% (active) in the assay with ACHN renal; 10.6% in the assay on CAKI-1 renal. In addition, the growth was 44.2% in the assay on A498 renal; 64.7% in the assay on CCRF-CEM leukemia; 51.7% in the assay on MOLT-4 leukemia; 63.8% with SR leukemia; 70.9% in the assay with RPMI-8226 leukemia; 45.6% in the assay with OVCAR-8 ovarian. Also, the growth was 25.3% with OVCAR-5 ovarian; 70.5% in the assay with OVCAR-4 ovarian; -22.4% (active) in the assay with SK-OV-3 ovarian; -25.2% (active) in the assay with IGROV1 ovarian; 46.3% in the assay on OVCAR-3 ovarian; 56.6% in the assay with NCI/ADR-RES ovarian.
